Several values for one entry are separate records, joined by “and”; a condition that tells them apart may be missing. Identical values can stand only once. Among all 5,500 compounds or so, about 2,000 (36%) were called active. Inconclusive results (about 18%) are left out. Cut-off read from the data, not from the text of the source: active = normalized growth mostly below about 0.91 (no sharp cut-off); inconclusive = no clear call, values can overlap the other calls; inactive = mostly above about 0.92. This is one part of the list.
Assay: chemical genetic growth profiling, strain panel (AID 1159580);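 note: tested at 20 µM; growth read once vehicle control cultures reached saturation at 30 °C; 1 = growth at the plate median or of vehicle wells; lower values mean less growth of the strain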
Settings: growth OD
[1] = S. cerevisiae deletion strains, locus YAL040C, strain CLN3, stronger effect = lower value
[2] = S. cerevisiae deletion strains, locus YCL061C, strain MRC1 (second series), stronger effect = lower value
[3] = S. cerevisiae deletion strains, locus YDR150W, strain NUM1, stronger effect = lower value
[4] = S. cerevisiae deletion strains, locus YER002W, strain NOP16, stronger effect = lower value
[5] = S. cerevisiae deletion strains, locus YMR307W, strain GAS1, stronger effect = lower value
[6] = S. cerevisiae deletion strains, locus YNL153C, strain GIM3, stronger effect = lower value
[7] = S. cerevisiae deletion strains, locus YNL175C, strain NOP13, stronger effect = lower value
[8] = S. cerevisiae deletion strains, locus YNL197C, strain WHI3, stronger effect = lower value
[9] = S. cerevisiae deletion strains, locus YNL224C, strain SQS1, stronger effect = lower value
[10] = S. cerevisiae deletion strains, locus YOR083W, strain WHI5 (second series), stronger effect = lower value
[11] = S. cerevisiae deletion strains, locus YPL241C, strain CIN2, stronger effect = lower value

Measured: normalized growth

N[C@H](C(=O)O)[C@H](O)C(=O)O
inactive: S. cerevisiae deletion strains, locus YAL013W, strain DEP1, stronger effect = lower value 0.972 | [1] 0.965 | [2] 0.994 | [3] 1 | S. cerevisiae deletion strains, locus YDR363W, strain ESC2, stronger effect = lower value 0.987 | [4] 1 | [5] 0.992 | [6] 0.989 | [7] 1.01 | [8] 0.996 | [9] 0.983 | [10] 1.06 | [11] 0.992

NC(CP(=O)(O)O)C(=O)O (stereo not drawn)
inactive: [1] 1.09 | [2] 0.998 | [4] 1.03 | [6] 1.04 | [7] 1.01 | [8] 1.01 | [9] 1.01 | [10] 1.01 | S. cerevisiae deletion strains, locus YPL055C, strain LGE1, stronger effect = lower value 1.02

O=C(O)C(O)C(O)C(O)C(O)C(=O)O (stereo not drawn)
inactive: S. cerevisiae deletion strains, locus YBR021W, strain FUR4, stronger effect = lower value 0.99 | S. cerevisiae deletion strains, locus YBR229C, strain ROT2, stronger effect = lower value 0.998 | S. cerevisiae deletion strains, locus YCL029C, strain bik1, stronger effect = lower value 0.982 | S. cerevisiae deletion strains, locus YDL035C, strain GPR1, stronger effect = lower value 1.04 | S. cerevisiae deletion strains, locus YDL074C, strain BRE1, stronger effect = lower value 1.04 | S. cerevisiae deletion strains, locus YDL101C, strain DUN1, stronger effect = lower value 0.988 | S. cerevisiae deletion strains, locus YDL185W, strain tfp1, stronger effect = lower value 1 | S. cerevisiae deletion strains, locus YDL192W, strain arf1, stronger effect = lower value 0.993 | S. cerevisiae deletion strains, locus YDR101C, strain arx1, stronger effect = lower value 0.983 | [3] 1.02 | S. cerevisiae deletion strains, locus YDR162C, strain NBP2, stronger effect = lower value 1.01 | S. cerevisiae deletion strains, locus YDR318W, strain mcm21, stronger effect = lower value 1 | S. cerevisiae deletion strains, locus YDR388W, stronger effect = lower value 0.993 | S. cerevisiae deletion strains, locus YDR502C, strain sam2, stronger effect = lower value 0.991 | S. cerevisiae deletion strains, locus YEL061C, strain CIN8, stronger effect = lower value 1.06 | S. cerevisiae deletion strains, locus YER110C, stronger effect = lower value 0.982 | S. cerevisiae deletion strains, locus YER155C, strain BEM2, stronger effect = lower value 0.994 | S. cerevisiae deletion strains, locus YER167W, strain BCK2, stronger effect = lower value 1 | S. cerevisiae deletion strains, locus YGL078C, strain dbp3, stronger effect = lower value 0.994 | S. cerevisiae deletion strains, locus YGL086W, strain mad1, stronger effect = lower value 0.966 | S. cerevisiae deletion strains, locus YGL248W, strain PDE1, stronger effect = lower value 0.997 | S. cerevisiae deletion strains, locus YGR078C, strain PAC10, stronger effect = lower value 0.997 | S. cerevisiae deletion strains, locus YGR135W, strain pre9, stronger effect = lower value 0.991 | S. cerevisiae deletion strains, locus YGR229C, strain SMI1, stronger effect = lower value 1.03 | S. cerevisiae deletion strains, locus YGR252W, strain gcn5, stronger effect = lower value 1.04 | S. cerevisiae deletion strains, locus YHR030C, strain SLT2, stronger effect = lower value 1 and 0.993 | S. cerevisiae deletion strains, locus YHR079C, strain IRE1 (second series), stronger effect = lower value 0.99 | S. cerevisiae deletion strains, locus YHR079C, strain IRE1, stronger effect = lower value 1 | S. cerevisiae deletion strains, locus YHR094C, strain hxt1, stronger effect = lower value 0.989 | S. cerevisiae deletion strains, locus YHR129C, strain ARP1, stronger effect = lower value 1.01 | S. cerevisiae deletion strains, locus YHR200W, strain rpn10, stronger effect = lower value 0.983 | S. cerevisiae deletion strains, locus YIL066C, strain RNR3, stronger effect = lower value 0.985 | S. cerevisiae deletion strains, locus YIL073C, strain SPO22, stronger effect = lower value 1.01 | S. cerevisiae deletion strains, locus YIL125W, strain kgd1, stronger effect = lower value 0.984 | S. cerevisiae deletion strains, locus YIR030C, strain dcg1, stronger effect = lower value 0.986 | S. cerevisiae deletion strains, locus YJL095W, strain BCK1, stronger effect = lower value 1.02 and 0.995 | S. cerevisiae deletion strains, locus YJL134W, strain LCB3, stronger effect = lower value 1 | S. cerevisiae deletion strains, locus YJL168C, strain set2, stronger effect = lower value 0.988 | S. cerevisiae deletion strains, locus YJL187C, strain SWE1 (second series), stronger effect = lower value 0.996 | S. cerevisiae deletion strains, locus YJR043C, strain POL32, stronger effect = lower value 1.01 | S. cerevisiae deletion strains, locus YJR066W, strain TOR1, stronger effect = lower value 0.942 | S. cerevisiae deletion strains, locus YKL009W, strain mrt4, stronger effect = lower value 0.966 | S. cerevisiae deletion strains, locus YKL068W, stronger effect = lower value 0.998 | S. cerevisiae deletion strains, locus YKL085W, strain MDH1 (second series), stronger effect = lower value 0.983 | S. cerevisiae deletion strains, locus YKL085W, strain MDH1, stronger effect = lower value 0.983 | S. cerevisiae deletion strains, locus YKL190W, strain CNB1, stronger effect = lower value 1.03 | S. cerevisiae deletion strains, locus YKR001C, strain vps1, stronger effect = lower value 0.985 | S. cerevisiae deletion strains, locus YLR039C, strain RIC1, stronger effect = lower value 1.07 | S. cerevisiae deletion strains, locus YLR058C, strain SHM2, stronger effect = lower value 1 | S. cerevisiae deletion strains, locus YLR102C, strain apc9, stronger effect = lower value 0.99 | S. cerevisiae deletion strains, locus YLR113W, strain HOG1, stronger effect = lower value 0.995 | S. cerevisiae deletion strains, locus YLR262C, strain YPT6, stronger effect = lower value 1.14 | S. cerevisiae deletion strains, locus YLR268W, strain sec22, stronger effect = lower value 0.972 | S. cerevisiae deletion strains, locus YLR330W, strain CHS5, stronger effect = lower value 0.992 | S. cerevisiae deletion strains, locus YLR342W, strain FKS1 (second series), stronger effect = lower value 1 | S. cerevisiae deletion strains, locus YLR371W, strain rom2, stronger effect = lower value 0.977 | S. cerevisiae deletion strains, locus YLR418C, strain cdc73, stronger effect = lower value 0.993 | S. cerevisiae deletion strains, locus YML016C, strain PPZ1, stronger effect = lower value 0.982 | S. cerevisiae deletion strains, locus YML032C, strain rad52, stronger effect = lower value 1.02 | S. cerevisiae deletion strains, locus YML124C, strain tub3, stronger effect = lower value 0.985 | S. cerevisiae deletion strains, locus YMR078C, strain ctf18, stronger effect = lower value 0.983 | S. cerevisiae deletion strains, locus YMR223W, strain ubp8, stronger effect = lower value 1.01 | S. cerevisiae deletion strains, locus YMR263W, strain SAP30, stronger effect = lower value 1 | [5] 1.1 | S. cerevisiae deletion strains, locus YNL067W, strain RPL9B, stronger effect = lower value 1 | S. cerevisiae deletion strains, locus YNL183C, strain NPR1, stronger effect = lower value 0.909 | S. cerevisiae deletion strains, locus YNL233W, strain BNI4, stronger effect = lower value 1 | S. cerevisiae deletion strains, locus YNL250W, strain rad50, stronger effect = lower value 0.972 | S. cerevisiae deletion strains, locus YNL271C, strain bni1, stronger effect = lower value 0.984 | S. cerevisiae deletion strains, locus YNL298W, strain CLA4, stronger effect = lower value 0.992 | S. cerevisiae deletion strains, locus YNL307C, strain MCK1, stronger effect = lower value 0.979 | S. cerevisiae deletion strains, locus YNL322C, strain KRE1, stronger effect = lower value 1 | S. cerevisiae deletion strains, locus YNR052C, strain pop2, stronger effect = lower value 1 | S. cerevisiae deletion strains, locus YOL006C, strain TOP1, stronger effect = lower value 0.989 | S. cerevisiae deletion strains, locus YOL012C, strain htz1 0.785 | S. cerevisiae deletion strains, locus YOL147C, strain pex11, stronger effect = lower value 0.991 | S. cerevisiae deletion strains, locus YOR061W, strain CKA2, stronger effect = lower value 0.997 | S. cerevisiae deletion strains, locus YOR069W, strain VPS5, stronger effect = lower value 1 | S. cerevisiae deletion strains, locus YOR136W, strain idh2, stronger effect = lower value 0.983 | S. cerevisiae deletion strains, locus YOR144C, strain elg1, stronger effect = lower value 0.982 | S. cerevisiae deletion strains, locus YOR184W, strain ser1, stronger effect = lower value 0.993 | S. cerevisiae deletion strains, locus YOR231W, strain MKK1, stronger effect = lower value 1.01 | S. cerevisiae deletion strains, locus YOR316C, strain cot1, stronger effect = lower value 0.983 | [11] 1.05 | S. cerevisiae deletion strains, locus YPL256C, strain CLN2, stronger effect = lower value 0.978 | S. cerevisiae deletion strains, locus YPR119W, strain clb2, stronger effect = lower value 0.986 | S. cerevisiae deletion strains, locus YPR141C, strain kar3, stronger effect = lower value 0.986 | S. cerevisiae deletion strains, locus YPR163C, strain tif3, stronger effect = lower value 0.982 | S. cerevisiae deletion strains, locus YPR167C, strain met16, stronger effect = lower value 0.988 | S. cerevisiae deletion strains, strain wtn01, stronger effect = lower value 0.971 | S. cerevisiae strains, strain wild type, stronger effect = lower value 1.03

Reference: PubChem BioAssay AID1159580 (chemical genetic matrix, 2015)
